# Hits are enriched below; roughly 2.9% of the tested compounds scored in any of these assays.
# Beta2AR agonist – human beta-2 adrenergic receptor agonism by FAP | response, % (no concentration beside the values) | hit rate 0.43% among 340,000 | AID 504454 | Am2.2-beta2AR cells, FAP receptor internalization, flow cytometry | P07550;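 active = response above a set limit, near 3 SD of response in nonfluorescent compounds, cut at about 42% in these data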
# MEKK2mut PB1 HTS – signal of MEK5 binding to mutant human MEKK2 PB1 domain | bead flow cytometry, Alexa488-MEK5 binding to MEKK2 mutant | percent response, % at 10 µM | hit rate 0.35% among 290,000; in the data active = percent response above about 24%, passing the limit was not always enough
# MEKK2 WT-MEK5 – raises or lowers MEK5 binding to wildtype human MEKK2 PB1 domain | Q9Y2U5 | bead flow cytometry, Alexa488-MEK5 binding to MEKK2 WT; actives lie on both sides | binding response (% of control), % at 10 µM | hit rate 1.1% among 290,000 | AID 1531; in the data active = binding response below about 67% or above about 130%
# MEKK3 PB1 HTS – raises or lowers MEK5 binding to the human MEKK3 PB1 domain. hit rate 1.4% among 290,000. bead-based flow cytometry, Alexa488-MEK5 binding to MEKK3; actives lie on both sides; 0 = blocked by unlabeled MEK5, 100 = vehicle. binding response (% of control), % at 10 µM;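 active = binding response more than 3 SD above or below the average of its plate-row segment, actives on both sides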;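 also: Alexa488 bead fluorescence after subtracting the streptavidin-only scavenger bead signal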
# Target sequence (Q99759 whole entry, looked up, the tested form may be a part): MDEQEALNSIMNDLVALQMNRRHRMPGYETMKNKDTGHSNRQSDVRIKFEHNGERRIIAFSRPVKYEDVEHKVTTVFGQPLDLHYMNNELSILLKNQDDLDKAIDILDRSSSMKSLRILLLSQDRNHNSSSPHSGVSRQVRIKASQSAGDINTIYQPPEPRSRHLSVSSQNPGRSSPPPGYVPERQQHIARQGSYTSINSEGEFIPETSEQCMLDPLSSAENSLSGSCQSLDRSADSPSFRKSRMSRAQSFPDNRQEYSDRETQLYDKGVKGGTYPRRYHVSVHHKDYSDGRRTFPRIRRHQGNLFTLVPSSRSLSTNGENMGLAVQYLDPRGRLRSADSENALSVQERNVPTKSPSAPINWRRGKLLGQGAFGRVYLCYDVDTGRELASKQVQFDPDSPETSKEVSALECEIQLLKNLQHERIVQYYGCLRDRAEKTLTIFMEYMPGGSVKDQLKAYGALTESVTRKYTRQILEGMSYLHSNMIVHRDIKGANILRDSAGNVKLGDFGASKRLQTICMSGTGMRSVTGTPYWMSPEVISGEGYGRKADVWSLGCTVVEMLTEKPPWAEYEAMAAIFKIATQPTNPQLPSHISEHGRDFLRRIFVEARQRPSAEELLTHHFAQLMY
# GRK2 inh – inhibitors of human GRK2 displacing RNA aptamer | inhibition of aptamer binding, % at 10 µM | hit rate 0.59% among 330,000 | bead flow cytometry, FAM-aptamer displacement from GRK2 | P25098 | AID 488847;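 active = inhibition of aptamer binding above 40%, roughly 3 SD of noise, on plates passing a quality check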;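 also: median bead fluorescence of bound FAM aptamer so fluorescent compounds give negative values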
# Active calls of the source: *; . = not tested or not shown; ! = repeats disagree; [ ] = dose if it differs, or a comment.
SMILES,Beta2AR agonist,MEKK2mut PB1 HTS,MEKK2 WT-MEK5,MEKK3 PB1 HTS,GRK2 inh
COc1ccc(-c2cc(OC(=O)c3ccc(F)cc3)c3c(C)oc(C)c3c(=O)c2)cc1,.,0,88,100,6
COc1cc(C(C)=O)ccc1Oc1cc(NN2CCCCC2)c([N+](=O)[O-])cc1[N+](=O)[O-],-13,1,100,102,8
COc1cccc(/C=N/NC(=O)c2ccoc2C)c1,-3,-28,82,74,4
CN(C)CCCN(C(=O)c1ccc(S(=O)(=O)N2CCc3ccccc3C2)cc1)c1nc2ccc(F)cc2s1,49*,71*,252*,116,0
CC(=O)Cn1c(CN2CCCC2)nc2ccccc2c1=O,-6,-13,79,98,0
O=C(COC(=O)c1sc2ccccc2c1Cl)NCC1CCCCC1,1,16,107,104,1
Cc1nc(-c2cccnc2)sc1C(=O)N/N=C/c1ccccc1Cl,42*,-13,70,73,.
O=C(Nc1cccc(C(=O)N2CCOCC2)c1)C1CCCC1,-2,.,.,.,.
CCOC(=O)c1c(-c2ccccc2)oc2ccc(OCC(=O)NNC(=O)CCCC(=O)O)cc12,-8,0,107,107,1
COc1ccc(CCC(=O)N2CCN(c3ccccc3)CC2)cc1OC,-5,12,97,104,1
Cc1cc(C(F)(F)F)c(C#N)c(SCC(=O)Nc2nc3ccccc3s2)n1,-40,45,57*,117,4
Cc1ccc(-n2c(N)c(C(=O)Nc3c(C)n(C)n(-c4ccccc4)c3=O)c3nc4ccccc4nc32)cc1,68*,-1,99,122,4
CCN(CC)C(=O)[C@H]1CC(CC(=O)NCC23CC4CC(CC(C4)C2)C3)C(=O)N2CCc3c([nH]c4ccc(OC)cc34)[C@]12C (some centres not stated),-6,.,.,.,44*
Nc1cccc2c1C(=O)N(C(=O)/C=C/c1ccc(F)cc1)C2=O,87*,1,99,105,1
O=C(Nc1ccc(-c2nc3ccccc3s2)cc1)C1=COCCO1,-9,-2,98,101,48*
O=C(O)C1Cc2[nH]cnc2C(c2cccc([N+](=O)[O-])c2)N1 (configuration not stated),5,0,96,105,0
Cc1nn(-c2ccccc2)c(N2CCCC2)c1/C=N/NC(=O)c1cc2ccccc2cc1O,8,7,99,102,66*
Cc1onc(-c2ccccc2)c1-c1ccc(S(N)(=O)=O)cc1,-4,-6,53*!,88,3
CC(C)CN(CC(C)C)C(=O)COn1nnc2ccc(S(=O)(=O)N3CCOCC3)cc21,-3,.,.,.,2
C=C(C)C(=O)Nc1cccc(C2=NOC3(C2)C[C@@H](C(N)=O)N(C(=O)C2(C)CC2)C3)c1 (some centres not stated),-2,-27,67,67,91*
O=C(O)c1ccc(NC2=C(Cl)C(=O)c3ccccc3C2=O)cc1,96*,-1,98,101,6
Cc1ccc(-n2nc(C)c3c2C(Br)C(C)(C)CC3=O)nc1 (configuration not stated),0,.,.,.,.
O=C(NCc1nnnn1-c1ccc(F)c(F)c1)c1cc2ccccc2o1,2,.,.,.,4
Cc1cc(NS(=O)(=O)c2ccc(NC(=O)CSc3nc4ncc(Br)cc4[nH]3)cc2)nc(C)n1,0,18,119,123,0
Cc1cc(C)c(C)c(OC(=O)c2sc(Cl)nc2C)c1,92*,1,110,125,0
SMILES,Beta2AR agonist,MEKK2mut PB1 HTS,MEKK2 WT-MEK5,MEKK3 PB1 HTS,GRK2 inh
O=C1Nc2ccccc2/C1=N/N=C/c1ccc(-c2ccc([N+](=O)[O-])cc2)o1,43*,-2,91,85,.
COC(=O)/C(C#N)=C/c1ccc(-c2ccc(S(N)(=O)=O)cc2)o1,10,-10,97,102,0
Cc1nc2cc(C(=O)OCC(=O)NC34CC5CC(CC(C5)C3)C4)ccc2n1-c1ccccc1,-2,4,108,121,41*
CCOC(=O)N1CCC(N(CCN(C)C)C(=S)Nc2cccc(SC)c2)CC1,1,-5,101,101,2
Cc1cccc(C)c1NC(=O)COC(=O)c1cc[n+]([O-])cc1,6,.,.,.,5
COC(=O)C1=C(O)/C(=C\c2ccc(CNC(=O)C(=O)Nc3ccc(C)c(C)c3)o2)N=C1C,70*,0,98,95,0
CCCCCCOc1ccc(N2C(=O)CC(NCc3ccc(S(N)(=O)=O)cc3)C2=O)cc1 (configuration not stated),16,-2,-4.0*,95,0
N#Cc1c(NC(=S)NC(=O)c2ccccc2)sc2c1CCCC2,5,-2,98,95,0
CNC(=O)c1nnsc1S(=O)(=O)c1ccc(Cl)cc1,49*,-1,104,111,.
Cc1c(CCOC(=O)CC23CC4CC(CC(C4)C2)C3)sc[n+]1CC(=O)c1ccccc1,21,2,139*,115,0
CCn1c(N2CCN(CC(=O)c3ccc(OC)cc3)CC2)nc2ccccc21,8,-18,2.0*[inhibitor],2.0*[inhibitor],.
COc1ccc(/C=N\NC(=O)c2ccccc2[N+](=O)[O-])cc1COc1c(F)c(F)c(F)c(F)c1F,53*,-4,97,104,0
CCN(CC)CCN(C(=O)c1ccc2c(c1)CCCC2)c1nc2ccc(C)cc2s1,13,31*,148*,108,0
CSC1=NC(C)(C)C=C(/C=C/c2ccc(Cl)cc2)N1,84*,10,119,105,0
OC(CNCc1ccc(-c2ccccc2)cc1)c1ccccc1 (configuration not stated),15,5,131,106,2
CCOc1ccc(N2C(=O)C3CCCN3C2=S)cc1 (configuration not stated),-4,.,.,.,2
CCOC(=O)/C=C1\SCC(=O)N1CC(=O)Nc1cc(S(=O)(=O)N(C)C)ccc1C,-5,.,.,.,2
CC(=O)Oc1oc(-c2ccccc2)nc1/C=N/c1ccccn1,64*,.,.,.,3
N#C/C(=C\c1cccc(NC(=O)c2ccccc2Cl)c1)C(=O)NCCc1ccccc1,43*,11,115,102,2
CC(C)CC(=O)NC(c1cccs1)c1ccc2cccnc2c1O (configuration not stated),7,0,108,118,0
Cc1c(N=C/C=C2/N(C)c3ccccc3C2(C)C)c(=O)n(-c2ccccc2)n1C,-17,1,-5.0*,76,8
CCOC(=O)C1=C(NC(=S)NC(=O)c2ccccc2)c2ccccc2CC1C(C)C (configuration not stated),3,-4,97,104,5
CCOCCCNC(=O)C(NC(=O)Cc1cccs1)c1ccc(OC)cc1 (configuration not stated),2,-2,92,97,1
CC(CCN1CCN(c2ccccc2)CC1)c1ccccc1 (configuration not stated),-1,5,110,109,0

# Bioassay records: PubChem BioAssay, NMMLSC
